According to PubChem BioAssay (NCI):
About 83,000 compounds went through this panel and 20% of them were active in at least one assay; those are over-represented in the sample as a whole.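 A percent growth of 40 corresponds to 60% growth inhibition; 0 means no net growth; -100 means all cells died. Active threshold: below 10.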 The source made the active and inactive calls.

How the values were obtained:
Test in all cases: NCI-60 one-dose screen, 48 h (100 = growth as untreated, 0 = no growth, -100 = all killed)
SR leukemia = conditions: 10 µM unless noted
RPMI-8226 leukemia = conditions: 10 µM unless noted
OVCAR-8 ovarian = conditions: 10 µM unless noted
OVCAR-5 ovarian = conditions: 10 µM unless noted
OVCAR-4 ovarian = conditions: 10 µM unless noted
SK-OV-3 ovarian = conditions: 10 µM unless noted
IGROV1 ovarian = conditions: 10 µM unless noted
HS 578T breast = conditions: 10 µM
NCI/ADR-RES ovarian = conditions: 10 µM unless noted
T-47D breast = conditions: 10 µM unless noted
BT-549 breast = conditions: 10 µM unless noted
MDA-MB-435 melanoma = conditions: 10 µM unless noted
SW-620 colon = conditions: 10 µM unless noted
MCF7 breast = conditions: 10 µM unless noted
HCT-116 colon = conditions: 10 µM unless noted
HCC-2998 colon = conditions: 10 µM unless noted
OVCAR-3 ovarian = conditions: 10 µM unless noted
KM12 colon = conditions: 10 µM unless noted

Measured: growth

O=C(Nc1ccc2ncnc(Nc3ccc(F)c(Cl)c3)c2c1)c1cccs1
inactive: SR leukemia 11.3% | RPMI-8226 leukemia 53% | OVCAR-8 ovarian 66.2% | OVCAR-5 ovarian 76.1% | OVCAR-4 ovarian 47.1% | SK-OV-3 ovarian 54% | IGROV1 ovarian 38.7% | HS 578T breast 72.2% | NCI/ADR-RES ovarian 60.7% | T-47D breast 28.8% | BT-549 breast 68.3% | MDA-MB-435 melanoma 70.2% | SW-620 colon 93.2% | MCF7 breast 56.1% | HCT-116 colon 54.7% | HCC-2998 colon 99.2%

O=C(c1ccc(C(F)(F)F)c(Cl)c1)N(Cc1ccc(Cl)cc1)c1ccc(-c2cc(C(F)(F)F)[nH]n2)c(O)c1
inactive: SR leukemia 20% | OVCAR-8 ovarian 11% | OVCAR-5 ovarian 17.3% | OVCAR-4 ovarian 19.9% | IGROV1 ovarian 15.2% | BT-549 breast 14.6% | MDA-MB-435 melanoma 10.1% | SW-620 colon 17.2% | KM12 colon 10%
active: RPMI-8226 leukemia 1.58% | SK-OV-3 ovarian -4.32% | OVCAR-3 ovarian 6.9% | NCI/ADR-RES ovarian 2.97% | MCF7 breast 4.31% | HCT-116 colon 3.75%

COc1cc2c(cc1OC)C(=O)C(Br)CC2 (stereo unspecified)
inactive: SR leukemia 19.8% | RPMI-8226 leukemia 20.6% | OVCAR-8 ovarian 33% | OVCAR-5 ovarian 73.7% | OVCAR-4 ovarian 52.7% | SK-OV-3 ovarian 83.2% | IGROV1 ovarian 41.7% | OVCAR-3 ovarian 38.9% | T-47D breast 36.3% | BT-549 breast 16.1% | MDA-MB-435 melanoma 20.2% | SW-620 colon 25.1% | MCF7 breast 40.9% | HCC-2998 colon 90.6% | KM12 colon 88.9%

CCCCN(CCCC)CCC(=O)c1ccc(OC)c2ccccc12
inactive: SR leukemia 38.9% | RPMI-8226 leukemia 35.6% | OVCAR-8 ovarian 75.3% | OVCAR-5 ovarian 102% | OVCAR-4 ovarian 102% | SK-OV-3 ovarian 107% | OVCAR-3 ovarian 83% | HS 578T breast 106% | NCI/ADR-RES ovarian 107% | T-47D breast 41.4% | BT-549 breast 108% | MDA-MB-435 melanoma 83.3% | SW-620 colon 61.5% | MCF7 breast 15.1% | HCT-116 colon 72.1% | HCC-2998 colon 105% | KM12 colon 71.1%

CCc1ccc(-c2ccc(NC3CCCCCC3)nn2)cc1S(N)(=O)=O
inactive: SR leukemia 103% | RPMI-8226 leukemia 99.4% | OVCAR-8 ovarian 102% | OVCAR-5 ovarian 97.5% | OVCAR-4 ovarian 102% | SK-OV-3 ovarian 105% | IGROV1 ovarian 110% | OVCAR-3 ovarian 117% | T-47D breast 103% | BT-549 breast 103% | MDA-MB-435 melanoma 106% | SW-620 colon 98.8% | MCF7 breast 95.2% | HCT-116 colon 103% | HCC-2998 colon 102% | KM12 colon 110%

O=c1c2sc3ccccc3c2nnn1-c1ccc(F)c(Cl)c1
active: SR leukemia -42% | OVCAR-4 ovarian -5.65% | SK-OV-3 ovarian -8.62%
inactive: RPMI-8226 leukemia 57.3% | OVCAR-8 ovarian 37.7% | OVCAR-5 ovarian 51% | IGROV1 ovarian 21.2% | NCI/ADR-RES ovarian 64.5% | BT-549 breast 81.6% | MDA-MB-435 melanoma 72.3% | SW-620 colon 62.3% | HCT-116 colon 19.9% | HCC-2998 colon 68.7%

CC(=O)c1ccc(-n2c(-c3cc(-c4ccsc4)n[nH]3)n[nH]c2=S)cc1
inactive: SR leukemia 94% | RPMI-8226 leukemia 101% | OVCAR-8 ovarian 98.9% | OVCAR-5 ovarian 97.8% | OVCAR-4 ovarian 105% | SK-OV-3 ovarian 104% | IGROV1 ovarian 107% | OVCAR-3 ovarian 113% | T-47D breast 103% | BT-549 breast 95.3% | MDA-MB-435 melanoma 106% | SW-620 colon 94% | MCF7 breast 90.4% | HCT-116 colon 98.1% | HCC-2998 colon 99% | KM12 colon 100%

CCCCCCCCCCC(C(O)c1ccccc1)N1CCCCC1 (stereo unspecified)
inactive: OVCAR-8 ovarian 62.8% | OVCAR-5 ovarian 47.4% | OVCAR-4 ovarian 41% | SK-OV-3 ovarian 36.1% | HS 578T breast 18.3% | NCI/ADR-RES ovarian 49.8% | BT-549 breast 79.7% | HCT-116 colon 14.7% | HCC-2998 colon 49.1%
active: SR leukemia 0.484% | RPMI-8226 leukemia -50.3% | IGROV1 ovarian 2.8% | T-47D breast -33.7% | MDA-MB-435 melanoma -54.3% | SW-620 colon -30.8% | MCF7 breast -65.4% | KM12 colon 8.17%

CC(=O)c1cccc(Nc2ncnc3ccc(NC(=O)c4ccco4)cc23)c1
inactive: SR leukemia 90.2% | RPMI-8226 leukemia 75% | OVCAR-8 ovarian 92.1% | OVCAR-5 ovarian 90.4% | OVCAR-4 ovarian 89% | SK-OV-3 ovarian 104% | IGROV1 ovarian 86.1% | HS 578T breast 102% | NCI/ADR-RES ovarian 92.7% | BT-549 breast 96.5% | MDA-MB-435 melanoma 83% | SW-620 colon 115% | MCF7 breast 80.9% | HCT-116 colon 91% | HCC-2998 colon 111%

Nc1c(C(=O)Nc2cccc(Cl)c2)sc2ncc(Br)cc12
active: OVCAR-4 ovarian 9.2%
inactive: SR leukemia 71.7% | RPMI-8226 leukemia 71.3% | OVCAR-8 ovarian 87.1% | OVCAR-5 ovarian 84.1% | SK-OV-3 ovarian 61% | IGROV1 ovarian 70% | OVCAR-3 ovarian 54.5% | BT-549 breast 68.2% | MDA-MB-435 melanoma 71.9% | SW-620 colon 61.3% | MCF7 breast 84.2% | HCT-116 colon 23% | HCC-2998 colon 99.7% | KM12 colon 63.8%

Fc1[nH]nc2ccc([C@@H]3Nc4ccc5[nH]ncc5c4[C@H]4C5CCC(C5)[C@@H]34)cc12 (stereo partly specified)
inactive: SR leukemia 42% | RPMI-8226 leukemia 18.2% | OVCAR-8 ovarian 40% | OVCAR-5 ovarian 54.3% | OVCAR-4 ovarian 54.6% | SK-OV-3 ovarian 39.7% | IGROV1 ovarian 43.1% | NCI/ADR-RES ovarian 15.2% | BT-549 breast 53.2% | SW-620 colon 23.9% | HCT-116 colon 21% | HCC-2998 colon 58.2% | KM12 colon 20.7%
active: OVCAR-3 ovarian 1.83% | MDA-MB-435 melanoma -42.5%

NC(=S)N/N=C(/c1cccs1)C1CC1
inactive: SR leukemia 120% | RPMI-8226 leukemia 63.2% | OVCAR-8 ovarian 67.7% | OVCAR-5 ovarian 90.9% | OVCAR-4 ovarian 82.8% | SK-OV-3 ovarian 103% | IGROV1 ovarian 53.5% | OVCAR-3 ovarian 51.5% | BT-549 breast 97.8% | MDA-MB-435 melanoma 87.4% | SW-620 colon 71.6% | MCF7 breast 22.5% | HCC-2998 colon 96.9% | KM12 colon 105%
active: HCT-116 colon 7.8%

CC[C@H](Nc1nc(N)nc(N)c1Cl)c1nc2cccc(NCc3ccc(C(=O)NO)cc3)c2c(=O)n1-c1ccccc1
inactive: OVCAR-5 ovarian 21.9% | NCI/ADR-RES ovarian 81.8% | SW-620 colon 19.9% | MCF7 breast 13%
active: SR leukemia -5.94% | RPMI-8226 leukemia 3.83% | OVCAR-8 ovarian -29.1% | OVCAR-4 ovarian 5.36% | SK-OV-3 ovarian -14.4% | IGROV1 ovarian -46.6% | OVCAR-3 ovarian -22.1% | T-47D breast 6.8% | MDA-MB-435 melanoma -51.2% | HCT-116 colon -63.6% | HCC-2998 colon -14.4% | KM12 colon -38.3%

OC(c1cc2cc(Cl)ccc2c2cc(C(F)(F)F)ccc12)C1CCCCN1 (stereo unspecified)
active: SR leukemia -75.3% | RPMI-8226 leukemia -48% | OVCAR-8 ovarian -74.6% | OVCAR-5 ovarian -77.8% | SK-OV-3 ovarian -0.379% | IGROV1 ovarian -67.4% | OVCAR-3 ovarian -94.8% | HS 578T breast -52.6% | NCI/ADR-RES ovarian -66.1% | T-47D breast -82.1% | MDA-MB-435 melanoma -66.1% | SW-620 colon -78.3% | HCT-116 colon -85.8% | HCC-2998 colon -86.9% | KM12 colon -90.9%
inactive: BT-549 breast 54.7%

CCCCNCCC(O)c1cc2ccc(C(F)(F)F)cc2c2cc(C(F)(F)F)ccc12 (stereo unspecified)
active: SR leukemia -70.2% | RPMI-8226 leukemia -42.8% | OVCAR-8 ovarian -77.3% | OVCAR-5 ovarian -79.9% | SK-OV-3 ovarian -34% | IGROV1 ovarian -60.9% | OVCAR-3 ovarian -84.8% | HS 578T breast -55.2% | NCI/ADR-RES ovarian -74.5% | T-47D breast -76.3% | BT-549 breast 4.84% | MDA-MB-435 melanoma -69.3% | SW-620 colon -76.2% | MCF7 breast -79.3% | HCT-116 colon -87.3% | HCC-2998 colon -78.5% | KM12 colon -85.2%

COc1cc(NCCCCC(C)N)c2nccc(C)c2c1 (stereo unspecified)
inactive: SR leukemia 98.7% | RPMI-8226 leukemia 75.2% | OVCAR-8 ovarian 97% | OVCAR-5 ovarian 81.6% | SK-OV-3 ovarian 93.3% | IGROV1 ovarian 71.3% | OVCAR-3 ovarian 73.5% | HS 578T breast 80.2% | NCI/ADR-RES ovarian 100% | T-47D breast 48.1% | BT-549 breast 94.5% | MDA-MB-435 melanoma 106% | SW-620 colon 93.3% | HCT-116 colon 99.2% | HCC-2998 colon 63.9% | KM12 colon 94.7%
active: MCF7 breast 4.24%

CCCCCCCCNC(C)C(O)c1ccc(SC(C)C)cc1 (stereo unspecified)
active: SR leukemia -55% | OVCAR-8 ovarian -5.31% | OVCAR-3 ovarian -83% | MDA-MB-435 melanoma -40.8% | SW-620 colon -63.6% | HCT-116 colon -96.9% | HCC-2998 colon -80.4% | KM12 colon -72.1%
inactive: RPMI-8226 leukemia 14.8% | OVCAR-4 ovarian 63.9% | SK-OV-3 ovarian 83.9% | IGROV1 ovarian 18.8% | HS 578T breast 49.2% | NCI/ADR-RES ovarian 47.8% | T-47D breast 49.6% | BT-549 breast 59.9%

O=c1[nH]c2ccccc2n2cc3cccnc3c12
inactive: SR leukemia 36% | RPMI-8226 leukemia 89.3% | OVCAR-8 ovarian 63.4% | OVCAR-5 ovarian 140% | SK-OV-3 ovarian 82.5% | IGROV1 ovarian 90.2% | OVCAR-3 ovarian 91.8% | HS 578T breast 88.4% | NCI/ADR-RES ovarian 58.8% | T-47D breast 81% | BT-549 breast 111% | MDA-MB-435 melanoma 12.5% | SW-620 colon 31.5% | MCF7 breast 32.2% | HCT-116 colon 33% | HCC-2998 colon 82.1% | KM12 colon 52.6%

Cc1ccc(CSCc2ccc(C(=O)NC3CC3)o2)cc1
inactive: SR leukemia 18.2% | RPMI-8226 leukemia 52.1% | OVCAR-5 ovarian 76.3% | OVCAR-4 ovarian 69.1% | SK-OV-3 ovarian 108% | IGROV1 ovarian 89.2% | OVCAR-3 ovarian 74.6% | HS 578T breast 92.2% | NCI/ADR-RES ovarian 64.3% | T-47D breast 48.4% | BT-549 breast 97.9% | MDA-MB-435 melanoma 77.7% | SW-620 colon 66.2% | MCF7 breast 25% | HCT-116 colon 81.1% | HCC-2998 colon 31.6% | KM12 colon 46.4%
